According to the supplement of paper PMC12645437, “Orthogonal IMiD-Degron Pairs Induce Selective Protein Degradation in Cells” (ACS Chemical Biology, 2025):
Whole data set: some 8,300 sequences, median “log2 fold change of degron read counts, EGFP-low vs EGFP+ sorted cells (limma voom), compound-induced degradation” near -1.1, cut for the highest 2% near 3.2. This excerpt belongs to a sample that is enriched for the highest values.

Target: T1, CRBN, Q96SW2
T1 chain: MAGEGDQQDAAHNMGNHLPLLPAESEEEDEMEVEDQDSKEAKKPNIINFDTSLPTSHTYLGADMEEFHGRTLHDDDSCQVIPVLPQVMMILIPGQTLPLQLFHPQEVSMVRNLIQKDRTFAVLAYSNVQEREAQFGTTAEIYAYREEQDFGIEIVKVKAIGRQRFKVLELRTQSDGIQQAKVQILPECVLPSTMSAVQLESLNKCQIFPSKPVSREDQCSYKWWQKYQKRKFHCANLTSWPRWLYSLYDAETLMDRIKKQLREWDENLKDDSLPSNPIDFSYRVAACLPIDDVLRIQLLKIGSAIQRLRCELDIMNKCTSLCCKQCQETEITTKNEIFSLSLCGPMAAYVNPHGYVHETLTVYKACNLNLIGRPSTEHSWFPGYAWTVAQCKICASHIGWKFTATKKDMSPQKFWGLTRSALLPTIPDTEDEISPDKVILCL
Assay: log2 fold change of degron read counts, EGFP-low vs EGFP+ sorted cells (limma voom), compound-induced degradation; higher = more compound-induced degradation of the degron-EGFP fusion; degrons are variants of IKZF1/3 zinc finger 2; compound dose not given here
Settings: Jurkat, 18 h

[1] = compound: compound 19 (5-tert-butyl-thalidomide)
[2] = compound: compound 22 (5-morpholino-thalidomide)
[3] = compound: compound 33 (diphenyl IMiD analogue)
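Note: pooled lentiviral library of zinc finger degron-EGFP fusions in mCherry-positive Jurkat cells, FACS-sorted after compound exposure, with degron abundance counted by next-generation sequencing.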

Row | Sequence | log2 fold change of degron read counts [1] | log2 fold change of degron read counts [2] | log2 fold change of degron read counts [3] | log2 fold change of degron read counts (compound: thalidomide)
1 | LACEICGFFCTQKGNLLRHIKL [46L_47A_49E_50I_52G_53F_54F_55C_67L_, Q9UKT9] | 1.23 | 0.591 | 0.235 | 0.329
2 | FKCEICGHCFTQKGNLLRHIKL [46F_47K_49E_50I_52G_53H_54C_55F_67L_, Q9UKT9] | -2.38 | -3.82 | -3.48 | -2.98
3 | FQCEICGHGFTQKGNLLRHIKL [46F_47Q_49E_50I_52G_53H_54G_55F_67L_, Q9UKT9] | -3.85 | -4.27 | -2.95 | -2.21
4 | LFCNQCGFYCTQKGNLLRHIKL [46L_47F_49N_50Q_52G_53F_54Y_55C_67L_, Q9UKT9] | -0.734 | -0.67 | -0.837 | -0.422
5 | FGCPICGARFTQKGNLLRHIKL [46F_47G_49P_50I_52G_53A_54R_55F_67L_, Q9UKT9] | 3.39 | 2.28 | 0.0226 | 1.05
6 | FNCPICGARFTQKGNLLRHIKL [46F_47N_49P_50I_52G_53A_54R_55F_67L_, Q9UKT9] | 2.1 | 1.39 | -0.35 | 0.971
7 | FRCPICGARFTQKGNLLRHIKL [46F_47R_49P_50I_52G_53A_54R_55F_67L_, Q9UKT9] | -0.853 | -0.665 | -0.334 | 0.377
8 | FVCPICGARFTQKGNLLRHIKL [46F_47V_49P_50I_52G_53A_54R_55F_67L_, Q9UKT9] | 0.924 | 2.47 | 0.874 | 2.71
9 | FLCPICGARFTQKGNLLRHIKL [46F_47L_49P_50I_52G_53A_54R_55F_67L_, Q9UKT9] | 0.407 | -0.333 | 0.469 | 1.92
10 | FSCPICGALFTQKGNLLRHIKL [46F_47S_49P_50I_52G_53A_54L_55F_67L_, Q9UKT9] | 0.486 | -0.0754 | 2.59 | 0.134
11 | FWCPICGARFTQKGNLLRHIKL [46F_47W_49P_50I_52G_53A_54R_55F_67L_, Q9UKT9] | 2.78 | 3.66 | 1.23 | 1.15
12 | FYCPICGARFTQKGNLLRHIKL [46F_47Y_49P_50I_52G_53A_54R_55F_67L_, Q9UKT9] | 2.38 | 2.5 | 0.405 | -0.0683
13 | FQCPICGALFTQKGNLLRHIKL [46F_47Q_49P_50I_52G_53A_54L_55F_67L_, Q9UKT9] | -1.04 | 1.75 | 1.86 | 3.37
14 | FVCPICGALFTQKGNLLRHIKL [46F_47V_49P_50I_52G_53A_54L_55F_67L_, Q9UKT9] | -0.961 | 0.498 | 1.25 | 1.5
15 | FECPICGARFTQKGNLLRHIKL [46F_47E_49P_50I_52G_53A_54R_55F_67L_, Q9UKT9] | 0.918 | -0.107 | 1.75 | 3.37
16 | FSCPICGARFTQKGNLLRHIKL [46F_47S_49P_50I_52G_53A_54R_55F_67L_, Q9UKT9] | 2.63 | 2.4 | 0.555 | 1.65
17 | FWCNQCGRQFTQKGNLLRHIKL [46F_47W_49N_50Q_52G_53R_54Q_55F_67L_, Q9UKT9] | -1.77 | -1.3 | -1.46 | -1.87

Row | Sequence | log2 fold change of degron read counts [1] | log2 fold change of degron read counts [2] | log2 fold change of degron read counts [3] | log2 fold change of degron read counts (compound: thalidomide)
18 | FACEICGRNFTQKGNLLRHIKL [46F_47A_49E_50I_52G_53R_54N_55F_67L_, Q9UKT9] | -0.441 | -1.8 | -2.25 | -1.66
19 | FICNVCGALFTQKGNLLRHIKL [46F_47I_49N_50V_52G_53A_54L_55F_67L_, Q9UKT9] | -2.12 | -1.66 | 0.0338 | -0.727
20 | FVCDICGALFTQKGNLLRHIKL [46F_47V_49D_50I_52G_53A_54L_55F_67L_, Q9UKT9] | -1.73 | -0.858 | -0.0343 | -0.433
21 | FCCPICGRFFTQKGNLLRHIKL [46F_47C_49P_50I_52G_53R_54F_55F_67L_, Q9UKT9] | -0.555 | -0.77 | 0.987 | -0.278
22 | FGCPICGHEFTQKGNLLRHIKL [46F_47G_49P_50I_52G_53H_54E_55F_67L_, Q9UKT9] | -1.93 | -2.76 | -2.07 | -2.26
23 | FWCNQCGHTFTQKGNLLRHIKL [46F_47W_49N_50Q_52G_53H_54T_55F_67L_, Q9UKT9] | -1.74 | -2.28 | -2.22 | -1.67
24 | FYCEQCGAMFTQKGNLLRHIKL [46F_47Y_49E_50Q_52G_53A_54M_55F_67L_, Q9UKT9] | 0.643 | 1.04 | 0.255 | -1.7
25 | FCCPICGARFTQKGNLLRHIKL [46F_47C_49P_50I_52G_53A_54R_55F_67L_, Q9UKT9] | 2.53 | 2.75 | 1.8 | 2.55
26 | FMCPICGARFTQKGNLLRHIKL [46F_47M_49P_50I_52G_53A_54R_55F_67L_, Q9UKT9] | -0.0501 | 0.185 | 1.05 | 1.11
27 | FTCPICGARFTQKGNLLRHIKL [46F_47T_49P_50I_52G_53A_54R_55F_67L_, Q9UKT9] | 1.24 | 2.95 | 1.72 | 3
28 | FICPICGARFTQKGNLLRHIKL [46F_47I_49P_50I_52G_53A_54R_55F_67L_, Q9UKT9] | 0.0922 | 2.32 | 1.27 | 2.63
29 | FKCPICGARFTQKGNLLRHIKL [46F_47K_49P_50I_52G_53A_54R_55F_67L_, Q9UKT9] | -2.04 | -2.6 | -2.42 | -1.57
30 | FACPICGARFTQKGNLLRHIKL [46F_47A_49P_50I_52G_53A_54R_55F_67L_, Q9UKT9] | 3.72 | 2.53 | -0.174 | 1.31
31 | FDCPICGARFTQKGNLLRHIKL [46F_47D_49P_50I_52G_53A_54R_55F_67L_, Q9UKT9] | 3.35 | 1.87 | 1.6 | 2.76
32 | FHCPICGARFTQKGNLLRHIKL [46F_47H_49P_50I_52G_53A_54R_55F_67L_, Q9UKT9] | 2.37 | 2.5 | 0.881 | 0.851
33 | FQCPICGARFTQKGNLLRHIKL [46F_47Q_49P_50I_52G_53A_54R_55F_67L_, Q9UKT9] | -0.209 | 2.05 | 1.18 | 3.55
34 | FFCPICGARFTQKGNLLRHIKL [46F_47F_49P_50I_52G_53A_54R_55F_67L_, Q9UKT9] | 3.13 | 3.35 | 1.51 | 1.26
